# Measurements: the supplement of paper PMC3334620
# Over roughly 33,000 sequences, “E-score (-0.5 to 0.5)” has its median near -0.0059; the highest 2% begin near 0.26. The entries come from a sample that favours the highest values as a whole.
# Biological target: T1, Cin5 (UniProt P40917)
# T1 sequence: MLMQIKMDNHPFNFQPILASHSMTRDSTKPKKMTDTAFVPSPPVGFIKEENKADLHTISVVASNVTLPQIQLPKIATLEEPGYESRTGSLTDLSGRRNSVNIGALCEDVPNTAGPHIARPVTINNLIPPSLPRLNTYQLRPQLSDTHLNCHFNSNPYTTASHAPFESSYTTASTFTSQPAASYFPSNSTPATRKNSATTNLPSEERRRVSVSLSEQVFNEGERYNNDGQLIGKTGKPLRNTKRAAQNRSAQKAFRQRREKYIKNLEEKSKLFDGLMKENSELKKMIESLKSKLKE
# Assay: PBM E-score (8-mer binding enrichment) (E-score (-0.5 to 0.5)); higher = stronger / more preferred TF binding
# Conditions: protein concentration: 100 nM; construct: GST-full length
# Procedure, shortened: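 Universal all-10-mer Agilent arrays, fresh or stripped once, were converted to double-stranded form by primer extension. GST-tagged yeast transcription factors from PURExpress in vitro transcription/translation, full-length or DNA-binding domain only, were applied at about 100-200 nM and detected with fluorescent anti-GST. After masliner normalisation, the Universal PBM Analysis Suite scored each ungapped eight-base word together with its reverse complement by E-score.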
row,Sequence,PBM E-score
1,ATTATATG,0.249
2,ATAGAATA,0.277
3,ACCTATTA,0.267
4,ATAGGTCA,0.0611
5,AAACGCTG,-0.139
6,TCTTACCA,-0.0191
7,ATGTAAGC,0.431
8,CTATATAA,0.0999
9,ATCACATA,0.291
10,AATATATG,0.248
11,ATGACGTA,0.338
12,ATGTAATC,0.383
13,AGCTGAAG,0.0392
14,AAGTTGTC,0.127
15,CAACTATC,0.0334
16,AATCTCAA,0.184
17,GTGCCAAC,-0.0934
18,GCCTCCGC,-0.203
19,TATAAGCA,0.256
20,AAAAGCTG,-0.148
21,ATCACGTA,0.269
22,ACGATTAG,0.158
23,ATTTGTTA,0.179
24,ACAATAAA,0.162
25,GTATAAGA,0.0464

row,Sequence,PBM E-score
1,TAGTATCA,0.296
2,GAAAAATA,0.158
3,CAATATTC,0.102
4,AACAATTG,0.0983
5,ACTACGTG,-0.223
6,AATAAATG,0.269
7,GGAACAAA,0.32
8,GAAACTGA,-0.17
9,ACGGCAAG,-0.0312
10,TAATGAGA,0.0551
11,ATTTAATA,0.295
12,CTGGACCA,-0.148
13,GCGCACGC,-0.12
14,ATGTGCGA,-0.106
15,CTGCTGAA,-0.212
16,CATCTCAA,0.0545
17,ATGTAAGA,0.274
18,ATTACAAA,0.306
19,AAATGTAT,0.276
20,CAATGATA,0.182
21,GAGCGGCC,-0.239
22,GTGTATTA,0.273
23,ATGTTGTA,0.263
24,CATAATTA,0.308
25,GCGCATTA,0.147

row,Sequence,PBM E-score
1,GGTAAGGA,-0.153
2,ATTGAATC,-0.0743
3,CCATAATA,0.226
4,CCGCTTAG,-0.0568
5,AATGGCTA,0.274
6,AATACATG,0.195
7,AAATTACG,0.171
8,GCAGCACA,0.00715
9,ATAATCGA,0.178
10,ATTATTGA,0.111
11,ATAGCCAC,-0.0146
12,GAATTCCA,0.173
13,GGACCAAC,-0.134
14,GCAGGAGC,-0.285
15,CGCGATTA,0.263
16,AGATATGA,0.272
17,CTATTCCA,0.215
18,ACATAACT,0.197
19,GATTACTA,0.387
20,ACAGGGAT,0.0409
21,GTTATCAA,0.0472
22,AAATCCAG,0.13
23,AGTTTCTG,0.0528
24,GGGATTAA,0.23
25,CGGCCAAG,-0.069

row,Sequence,PBM E-score
1,ATCAATAG,0.0422
2,GGTATGAA,0.126
3,ACCAATGC,0.0593
4,CTATCATA,0.21
5,AATTAATT,0.0929
6,GGGCGAAA,0.0331
7,ATAATCTA,0.242
8,ACGATTAC,0.295
9,CCTACAGG,-0.33
10,CAATAATA,0.276
11,ATTATCCC,0.151
12,GCAATGCA,-0.053
13,CGAAAGAC,1e-05
14,GCTGGGCA,-0.142
15,AAATTACA,0.248
16,AGTAATGG,0.162
17,ACTATTTC,0.228
18,CGGATTAC,0.122
19,AAATTACC,0.123
20,CTTAGCTC,-0.106
21,AACAATAT,0.345
22,GAACAGAC,0.0587
23,GATGTAAA,0.13
24,GATAACAA,0.1
25,ATTTCCCA,0.165

row,Sequence,PBM E-score
1,GCTTTGTA,0.174
2,GATATTCA,0.0685
3,ACTACCCG,-0.0362
4,AATATGAC,0.163
5,GAGCGAGA,0.166
6,CGCCGCAA,0.0347
7,AATTATGA,0.257
8,TCGCAAAA,0.156
9,CGTCTGAA,-0.133
10,GTGGAGGA,-0.0744
11,ATCGTAAG,0.159
12,TGGAACAA,0.0669
13,CATAAATG,-0.125
14,ACTTTTAG,-0.0275
15,CTTACCAA,0.286
16,CTGATGTA,0.266
17,ACCTTAGA,0.0107
18,ATGATATA,0.166
19,GGTAGCAC,-0.152
20,CGTCCCAC,-0.0257
21,AAACTAGA,-0.116
22,GTATCCAC,-0.00124
23,AGGATCGC,-0.0224
24,CACCTTGA,0.00105
25,ACCATTGC,0.0233

row,Sequence,PBM E-score
1,AAACATAA,0.199
2,CGGGCCTA,-0.236
3,AAACCGCG,0.265
4,AGCCGACG,-0.0574
5,GAAGCTTA,0.171
6,AAGGCACC,-0.0903
7,CAGCTATC,-0.0573
8,AGCAGCAG,-0.0447
9,AACATAAG,0.328
10,AAGAGAAG,-0.0313
11,ACTTCCCG,-0.0152
12,CTTATACA,0.0656
13,CCTATTAA,0.111
14,CTTAGTAC,0.0461
15,ATTAGTAA,0.387
16,ATAATCCA,0.225
17,GCACCTAA,-0.0501
18,GGTTCCCA,-0.0888
19,GAACAGGA,-0.126
20,TCACGTAA,0.322
21,ACCGGTAC,-0.217
22,GTGGAATA,0.193
23,AAATCCAA,0.117
24,GTTGTTAA,0.284
25,ATAATACG,0.213

row,Sequence,PBM E-score
1,AGCCACCT,-0.192
2,CGTGCTGA,0.0279
3,AAAGAAAA,0.112
4,CCGTAAGA,-0.122
5,CATGCTGA,0.181
6,GCCTGATA,-0.0274
7,GTTTAATA,0.143
8,AACAGACA,0.32
9,ACGGTGGA,-0.285
10,GACCAGTC,-0.195
11,CCGATTAC,0.23
12,ACTTATCA,0.0834
13,AATACGTG,-0.0461
14,CTCTGAGC,-0.2
15,ATACGAAA,0.265
16,CAGTATTA,0.294
17,GAGCAGAA,-0.0414
18,CACATACA,9e-05
19,AACCTAGG,-0.0368
20,ACCGTAAT,0.223
21,ATACCTAC,0.046
22,CCGAATGA,-0.0132
